# In all, about 360,000 compounds went through this assay and about 25,000 (6.9%) were called active. Not shown: some 9% with an inconclusive outcome. The entries come from a sample that favours actives as a whole. A number with no mark means an inactive call. Calls come from the whole dose curve; as a rule, active = well fitted inhibition curve with a large enough effect; inconclusive = small, poorly fitted or top-dose-only effect; inactive = flat fitted curve, though single readings scatter.
# Molecular target: Luciferin 4-monooxygenase (Photinus pyralis) (UniProt P08659)
# Sequence (P08659 whole entry, looked up): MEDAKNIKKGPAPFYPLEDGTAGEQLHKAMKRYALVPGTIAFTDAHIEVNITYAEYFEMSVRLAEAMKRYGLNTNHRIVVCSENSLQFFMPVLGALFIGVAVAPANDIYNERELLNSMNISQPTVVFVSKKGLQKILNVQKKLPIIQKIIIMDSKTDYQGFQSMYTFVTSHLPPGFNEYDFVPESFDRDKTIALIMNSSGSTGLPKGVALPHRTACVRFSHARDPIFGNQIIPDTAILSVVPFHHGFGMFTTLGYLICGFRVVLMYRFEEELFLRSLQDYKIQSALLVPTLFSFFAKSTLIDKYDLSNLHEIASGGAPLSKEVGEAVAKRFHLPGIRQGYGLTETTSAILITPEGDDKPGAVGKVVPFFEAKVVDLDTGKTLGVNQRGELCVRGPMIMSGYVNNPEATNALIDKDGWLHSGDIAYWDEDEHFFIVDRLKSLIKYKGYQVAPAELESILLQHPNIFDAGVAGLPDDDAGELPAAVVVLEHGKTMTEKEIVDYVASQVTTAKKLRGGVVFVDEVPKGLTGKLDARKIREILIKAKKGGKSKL
# Test: qHTS profiling assay for firefly luciferase inhibitor/activator using purifed enzyme and Km concentrations of substrates (counterscreen for miR-21 project); note: nearly all actives have a fitted effect of over 55% in size;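 for activity change, negative = inhibition: plate controls were vehicle for no effect and reference inhibitor for full effect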
# Conditions: purified FLuc, luminescence inhibition; series mostly up to 57.5 µM; activity change, negative = inhibition: at the top concentration
# Description: MLPCN Grant: 1 R21 NS059478-01 (miR-21 grant) Assay Provider: NCGC NCGC Assay Overview: Firefly (Photinus pyralis) luciferase is one of the most commonly used transcriptional reporters for a number of reasons. It is considered one of the more dynamically responsive reporters -that is, responsive to changes in reporter transcription - as it requires no post-translational modifications and is enzymatically active directly after protein synthesis (Wood, 1998). Additionally, the half-life of the luciferase protein is short relative to other reporter-gene products (Wood, 1995). Whereas reporters with long half-lives potentially allow for increased signal due to accumulation of reporter-gene product, once accumulated in the cell, dynamic changes in reporter-gene expression may be difficult to detect(Fan and Wood, 2007; Almond et al., 2004). It has been shown that wild-type P. pyralis luciferase has a half-life of approximately […] hours in mammalian cells (Thompson et al., 1991). Firefly luciferase reporter-gene assays are also generally considered one of the most sensitive assay types (Wood, 1995; Wood, 1998). Although light produced in a bioluminescence reaction is of lower intensity than that produced during fluorescence emission, this is offset by little to no background light inherent to luminescent assays. Thus the luciferase reporter can be expressed at much lower levels than fluorescent proteins while still providing robust signal. # However, it was initially observed, in 1991, by Thompson et al., that compounds that resemble the substrates of firefly luciferase (FLuc) can act as competitive inhibitors of the enzyme, and that these compounds, upon interaction with luciferase in the cell, can actually stabilize the protein and increase its half-life. Accumulated intracellular FLuc protein can be measured as an increase in luminescence signal, upon addition of detection reagents (which contain high concentrations of FLuc substrates) commonly used in high-throughput screening. In cell-based reporter gene assays that use FLuc as the reporter gene to quantitate the potential influence of a given compound against the target biology, this apparent increase in luminescence can mistakenly be interpreted as identification of a compound that is active against the target of interest. This is the case for the miR-21 FLuc reporter gene assay used to identify inhibitors of the miR-21 pathway (PubChem AID 2289) - compounds of interest will inhibit miR-21 biogenesis/expression or activity, and are identified by causing an increase in luminescence, due to increased FLuc translation. However, FLuc inhibitory compounds that stabilize the FLuc protein will give an identical read-out, making it difficult to distinguish compounds that are active against the target from those active against FLuc. Previous profiling work to determine the prevalence of compounds that affect FLuc enzymatic activity (PubChem AID 411) identified that ~3% of the MLSMR library (then at ~72K) inhibited FLuc. […] Since the MLSMR had grown to ~350K compounds, and since it was expected that a significant percentage of compounds found active in the miR-21 FLuc assay would be FLuc inhibitors, the library was screened for activity against FLuc using a biochemical assay of purified FLuc and KM concentrations of FLuc substrates (D-luciferin and ATP).
# NCGC Assay Protocol Summary: Reagents: 50mM Tris acetate, pH 7.5; 10mM Mg acetate; 10uM D-luciferin (Sigma #L9504); 10uM ATP; 0.01% Tween-20; 0.05% BSA; 10nM P. pyralis luciferase (Sigma #L9506) Control compounds used were two known firefly luciferase inhibitors (compounds (2) and (5) in Auld et al., 2010), and DMSO. […]
Structure (SMILES),"activity change, negative = inhibition",Potency
c1csc(-c2nnc(COc3ccc4c(c3)OCO4)o2)c1,,19 µM (active)
O=C1C2(Cl)C3(Cl)C4(Cl)C(Cl)(Cl)C5(Cl)C3(Cl)C1(Cl)C5(Cl)C24Cl (stereo not given),3.33%,
CCOC(=O)c1c(-c2ccccc2)oc2ccc(OC(=O)N(C)C)cc12,1.44% [at 2.3 µM],
c1cc2c(cc1CCNC1CCCCCC1)OCO2,4.17%,
COC(=O)C1=C(c2cccc(OCc3ccccc3)c2)C[C@@H]2CC[C@H]1N2C(=O)NNCc1ccccc1,-1.66%,
Cc1cc(C(=O)OCC(=O)Nc2c(F)cccc2F)c(C)n1C1CC1,2.98%,
c1ccc2sc(C3CCCNC3)nc2c1 (stereo not given),-2.06%,
COC(=O)C1=C(c2ccc(F)cc2OCc2ccccc2)C[C@@H]2CC[C@H]1N2C(=O)NCc1ccc(Cl)cc1,-0.957%,
COC(=O)C1=C(c2ccc(Cl)c(C(F)(F)F)c2)C[C@@H]2CC[C@H]1N2C(=O)NC1CC1,-0.397%,
COC(=O)C1=C(c2ccc(F)cc2OCc2ccccc2)C[C@@H]2CC[C@H]1N2C(=O)NCc1ccc(OC)c(OC)c1,0.248%,
Cc1cc(/C=C2/C(=O)NC(=O)N(Cc3ccco3)C2=O)c(C)n1-c1ccc(C(=O)O)cc1,-2.68%,
COC(=O)C1=C(c2ccc(F)cc2F)C[C@@H]2CC[C@H]1N2C(=O)NC1CC1,-0.733%,
O=C1NC(=O)N(CCc2ccc(F)cc2)C(=O)/C1=C/C=C/c1ccccc1,-1.25%,
Cc1nc2ccc(N3CCN(C)CC3)cc2nc1C,,19 µM (active)
C=CCN(CC=C)C(=O)Nc1ccc(OCC)cc1,-16.5%,
CN(C)C(=O)Oc1ccc(OCc2cccc[n+]2C)cc1,5.09%,
Cc1ccc(Cn2nnnc2CN2CCC(n3nnc4ccccc43)CC2)cc1,0.191%,
CN(C)C(=O)Oc1ccc2c(c1)O/C(=C\c1ccccc1)C2=O,,9.53 µM (active)

Structure (SMILES),"activity change, negative = inhibition",Potency
CCN(CC)P(=O)(Oc1cccc(C)c1)N(CC)CC,2.83%,
COc1cccc(N2C(=O)NC(=O)/C(=C\c3cn(C)c4ccccc34)C2=O)c1,-6.34%,
CCC12CCN(CCc3ccccc3)CC1Oc1c(O)cccc12 (stereo not given),6.79%,
Cn1c(O)c(C=Nc2ccc3c(c2)CCC3)c(=O)n(C)c1=O,,3.38 µM (active)
COc1ccc(C(=O)C2CN(C)CC2C(=O)c2ccc(OC)cc2)cc1 (stereo not given),-0.072%,
CC(C)Oc1ccc(NC(=O)c2cc3ccccc3o2)cc1,,1.51 µM (active)
Cc1ccc(-n2c(/C=C/c3cccc(C(F)(F)F)c3)nc3ccccc3c2=O)cc1,2.96%,
COc1cc(-n2c(=S)[nH]c3ccc(C)cc3c2=O)c(Cl)cc1Cl,-15%,
CCOC(=O)C1=C(C)OC(N)=C(C(=O)OC)C12C(=O)Nc1ccc(Br)cc12 (stereo not given),7.3%,
O=C(O)COc1ccccc1/C=C1\C(=O)NC(=O)N(CCC2=CCCCC2)C1=O,0.408%,
CCc1cccc2c(C#N)cn(CC(=O)N3CCOCC3)c12,-0.188%,
Cc1nn(-c2ccccc2)c(C)c1NC(=O)COC(=O)Cc1ccccc1,3.9%,
O=C1NC(=O)N(c2ccccc2)C(=O)/C1=C/c1ccc([N+](=O)[O-])s1,,26.9 µM (active)
COC(=O)C1=C(c2ccc(Cl)c(C(F)(F)F)c2)C[C@@H]2CC[C@H]1N2C(=O)NC(C)C,2.4%,
COC(=O)C1=C(c2ccc(F)cc2OCc2ccccc2)C[C@@H]2CC[C@H]1N2C(=O)NCc1ccc2[nH]ccc2c1,-0.247%,
CN1CCN(c2cc(N3CCNCC3)ccc2[N+](=O)[O-])CC1,5.49%,
COc1ccc(Br)cc1CNCCc1cccc(Cl)c1,0.615%,
